# Measured values as given in PubChem BioAssay (NCATS).
# Results filed as inconclusive are left out. Activity calls are given as the source filed them. Unless noted, the call rests on the fitted dose curve; in most records, active means well fitted cell-killing curve with a large enough effect; inconclusive means small, poorly fitted or top-dose-only effect, or effect the other way; inactive means no such curve, though single readings can be large or run the other way.
# Legend:
# [1] = Quantitative High-Throughput drug screen in 47 multiple myeloma cell lines against the NCATS MIPE library collection: PCM6_Riken cell viability assay (AID 1919870); further: nearly all actives have a fitted effect of over 30% in size; further: potency means the concentration at half of the fitted maximal effect
# Procedure, shortened: (§1)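 500 cells/well; MIPE 4.0 drugs pin-transferred; 48 h, 37C, 5% CO2. CellTiter-Glo, 5 min RT, luminescence. Controls: DMSO 100%, media 0%.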
# [2] = Quantitative High-Throughput drug screen in 47 multiple myeloma cell lines against the NCATS MIPE library collection: RPMI8226_ATCC cell viability assay (AID 1919871); further: nearly all actives have a fitted effect of over 30% in size; further: potency means the concentration at half of the fitted maximal effect
# Procedure, shortened: as §1
# [3] = Quantitative High-Throughput drug screen in 47 multiple myeloma cell lines against the NCATS MIPE library collection: OPM2_DSMZ cell viability assay (AID 1919872); further: nearly all actives have a fitted effect of over 30% in size; further: potency means the concentration at half of the fitted maximal effect
# Procedure, shortened: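 Approved and investigational drugs from MIPE 4.0 were added by pin tool to 500 cells per well. After 48 hours at 37C, ATP-based CellTiter-Glo luminescence indicated remaining viability.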
# [4] = Quantitative High-Throughput drug screen in 47 multiple myeloma cell lines against the NCATS MIPE library collection: KMS11_JCRBsus cell viability assay (AID 1919873); further: nearly all actives have a fitted effect of over 50% in size; further: potency means the concentration at half of the fitted maximal effect
# Procedure, shortened: as §1
# [5] = Quantitative High-Throughput drug screen in 47 multiple myeloma cell lines against the NCATS MIPE library collection: KMS28BM_JCRB cell viability assay (AID 1919874); further: nearly all actives have a fitted effect of over 35% in size; further: potency means the concentration at half of the fitted maximal effect
# Procedure, shortened: as §1
# [6] = qHTS for identification of novel therapeutic agents for treatment of microphthalmiaassociated transcription factor (MiT) renal cell carcinoma (RCC) (AID 1963991; calls by dose curve; further: potency means the concentration at half of the fitted maximal effect); conditions: CellTiter-Glo, 48 h; for z-score: stronger effect = lower value
# Procedure, shortened: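 Viability of three TFE3-fusion renal carcinoma lines measured by CellTiter-Glo after 48 h treatment with each of 1912 compounds at 11 concentrations. Responses scaled between DMSO (100%) and empty wells (0%) before curve fitting.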
# [7] = qHTS drug screen for cell cycle checkpoint inhibitors in PARPi-resistant BRCA-mutant ovarian cancer cell lines. (AID 1963452; calls by dose curve); conditions: PEO1/OlaR viability, CellTiter-Glo luminescence, 96 h, stronger effect = lower value
# Procedure, shortened: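 PEO1, PEO4 and PEO1/OlaR ovarian cancer cells, 600 per well, exposed 96 h at 37C to a dilution series. Viability read by CellTiter-Glo luminescence, normalized to DMSO and empty wells; activity summarized as Z-AUC.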
# [8] = TFE3-RCC UOK109 viability, measured here: UOK109 Z-AUC
# [9] = TFE3-RCC viability, measured here: UOK124 Z-AUC
# [10] = TFE3-RCC viability, measured here: UOK145 Z-AUC
# [11] = measured here: PEO1 parental Z-AUC
Compound,Potency [1],Potency [2],Potency [3],Potency [4],Potency [5],"z-score [6, 8]","z-score [6, 9]","z-score [6, 10]",Potency ([6]; TFE3-RCC UOK109 viability),Z-AUC [7],"Z-AUC [7, 11]",Z-AUC ([7]; measured here: PEO4 Z-AUC)
CCN1CCN(C(=O)Cc2ccc(Nc3ncc(F)c(Nc4ccc(C(=O)Nc5ccccc5Cl)cc4)n3)cc2)CC1,2960 nM (active),18700 nM (active),6620 nM (active),743 nM (active),1870 nM (active),,,,,,,
CC(C)[C@]12O[C@@H]1[C@@H]1O[C@]13[C@]1(O[C@H]1C[C@@H]1C4=C(CC[C@@]13C)C(=O)OC4)[C@H]2O,inactive,inactive,inactive,inactive,inactive,-3.4,-3.26,-3.53,,,,
C[C@]12CC[C@H]3[C@@H](CCC4=CC(=O)CC[C@@]43C)[C@H]1CC[C@H]2O,inactive,inactive,inactive,,,,,,,,,
C#C[C@]1(O)C=C[C@@H]2[C@@H]3CCC4=CC(=O)CC[C@@H]4[C@H]3CC[C@@]21CC,inactive,inactive,inactive,,inactive,1.02,0.666,-1.42,,,,
CC(C)(O)C=CC(=O)[C@](C)(O)[C@H]1[C@H](O)C[C@]2(C)[C@@H]3CC=C4[C@@H](C=C(O)C(=O)C4(C)C)[C@]3(C)C(=O)C[C@@]12C,29.6 nM (active),52.6 nM (active),132 nM (active),118 nM (active),166 nM (active),-3.73,-2.29,-2.28,83.3 nM (active),,,
C[C@@]12OC(=O)[C@]1([C@@H](O)[C@@H]1C=CCCC1)NC(=O)[C@H]2CCCl,10.5 nM (active),29.6 nM (active),37.2 nM (active),6.6 nM (active),9.3 nM (active),-1.51,-3.3,-2.86,66.2 nM (active),,,
c1ccc2c(CN3CCNCC3)cccc2c1,inactive,inactive,inactive,inactive,,0.545,0.291,0.833,,-0.771 (inactive),-0.119,-0.706
CCNC(=O)CC1N=C(c2ccc(Cl)cc2)c2cc(OC)ccc2-n2c(C)nnc21 (centres undefined),23500 nM (active),4690 nM (active),16600 nM (active),18700 nM (active),18700 nM (active),,,,,0.242 (inactive),0.653,0.806
CC1(N2CCC(n3c([C@@H]4CCCNC4)nc4ccccc43)CC2)CCCCCCC1,14800 nM (active),20900 nM (active),18700 nM (active),13200 nM (active),23500 nM (active),,,,,1.01 (inactive),0.227,0.462
CCCN1CCO[C@@H]2c3cc(O)ccc3OC[C@@H]21,inactive,inactive,inactive,inactive,,0.649,0.425,0.561,,,,
CC[C@@H]1[C@@H](C)O[C@@](O)([C@@H](C)[C@H](O)[C@H](C)[C@H]2OC(=O)C=CC=C[C@@H](C)[C@@H]([C@@H](C)[C@@H](O)[C@H](C)[C@@]3(O)C[C@H](O[C@H]4C[C@H](O)[C@H](O)[C@H](C)O4)[C@H](CC)[C@@H](C)O3)OC(=O)C=CC=C[C@@H]2C)C[C@H]1O[C@H]1C[C@H](O)[C@H](O)[C@H](C)O1,743 nM (active),372 nM (active),372 nM (active),418 nM (active),372 nM (active),-1.85,-2.49,-1.57,1050 nM (active),,,
CC(O)=C(C#N)C(=O)Nc1cc(Br)ccc1Br,1320 nM (active),11800 nM (active),inactive,,,0.277,0.279,0.63,,,,
CCOC(=O)c1c(C(C#N)=CN)c2ccc(Cl)c(Cl)c2n1C,inactive,inactive,inactive,,inactive,,,,,0.895 (inactive),0.557,0.414
CN1[C@H]2CC(O)C[C@H]1[C@H]1O[C@H]12 (some centres undefined),11800 nM (active),18700 nM (active),23500 nM (active),,,,,,,,,
O=C(Nc1ccncc1)C(=O)c1cn(Cc2ccc(Cl)cc2)c2ccccc12,5.9 nM (active),418 nM (active),105 nM (active),5.3 nM (active),4.7 nM (active),-1.08,-1.43,-1.01,469 nM (active),-0.51 (inactive),-1.11,-0.872
C[C@@H]1CC[C@@]2(OC1)O[C@H]1C[C@H]3[C@@H]4CC=C5C[C@@H](O[C@@H]6O[C@H](CO)[C@@H](O[C@@H]7O[C@@H](C)[C@H](O)[C@@H](O)[C@@H]7O)[C@H](O)[C@@H]6O[C@@H]6O[C@@H](C)[C@H](O)[C@@H](O)[C@@H]6O)CC[C@]5(C)[C@@H]4CC[C@]3(C)[C@@H]1[C@H]2C,3320 nM (active),2350 nM (active),2090 nM (active),2350 nM (active),2960 nM (active),,,,,,,
O=c1[nH]c2ccccc2n1C1CCN(Cc2ccc(-c3[nH]c4cc5ncnc5cc4nc3-c3ccccc3)cc2)CC1,13200 nM (active),13200 nM (active),18700 nM (active),20900 nM (active),18700 nM (active),,,,,-0.823 (inactive),-0.392,-0.582
Cc1c(N)nc([C@H](CC(N)=O)NC[C@@H](N)C(N)=O)nc1C(=O)N[C@H](C(=O)N[C@@H](C)[C@H](O)[C@@H](C)C(=O)N[C@@H](C(=O)NCCc1nc(-c2nc(C(=O)NCCC[S+](C)C)cs2)cs1)[C@@H](C)O)C(O[C@H]1O[C@H](CO)[C@H](O)[C@@H](O)[C@@H]1O[C@H]1O[C@H](CO)[C@@H](O)[C@H](OC(N)=O)[C@H]1O)c1cnc[nH]1 (some centres undefined),inactive,inactive,2350 nM (active),inactive,7430 nM (active),,,,,,,
